Compounds with a hit are over-represented: about 1% of the library has one in this group of screens.
SSB-PriA inh – inhibitors of Klebsiella pneumoniae PriA binding to SSB C-terminal tail | AlphaScreen SSBct-PriA binding, biotinylated peptide | inhibition, % at 33 µM | hit rate 0.6% among 430,000 | AID 1272365; in the data active = inhibition mostly above about 37%, no sharp cut-off; inactive = mostly below about 20%;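 also: plate controls were negative control peptide for no effect and reference peptide for full effect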
Sa ugtP lethal – compounds lethal to S. aureus RN4220 ugtP deletion mutant. OD600 growth, 16 h. growth inhibition, % (no concentration beside the values). hit rate 0.54% among 330,000; in the data active = growth inhibition above about 68%;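 also: plate controls were untreated wells for no effect and antibiotic for full effect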
Sa RN4220 lethal – S. aureus RN4220 growth inhibition; inhibition, % (test concentration not listed); hit rate 0.33% among 330,000; AID 1259311; OD600, 16 h; in the data active = inhibition above about 85%;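 also: plate controls were untreated cells for no effect and reference antibiotic for full effect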
Numbers without * were called inactive; . = not tested or not shown; ! = not active in a repeat.

SMILES	SSB-PriA inh	Sa ugtP lethal	Sa RN4220 lethal
CCCCOC1(c2ccccc2)OC(=O)c2ccccc21 (stereo not drawn)	-69	42	2
Cc1nc(CNS(=O)(=O)c2ccc3ccccc3c2)cs1	-13	1	4
COc1ccc2nc(N(CCCN(C)C)C(=O)c3cc(C)no3)sc2c1	-8	.	.
CC(=O)Nc1ccc(C(=O)NCCNC(=O)c2ccc(N3CCOCC3)nn2)cc1	-3	.	.
O=C(CSc1nccn1Cc1ccccc1)Nc1ccc(F)cc1F	20	.	.
COc1cc(N=Nc2ccc(C)cc2S(N)(=O)=O)c(C)cc1N	48*	8	9
CCOC(=O)c1c(NS(=O)(=O)c2ccccc2)n(CCCOC)c2nc3ccccc3nc12	47*	-5	6
CCCCNC(=O)C(=O)Nc1cccc(Cl)c1C	-4	.	.
O=C(NCCCSc1nnnn1-c1ccccc1)Nc1nccs1	4	.	.
Clc1ccc(OCc2cn3cccnc3n2)c2ncccc12	2	-8	0
Oc1ccc(CNc2ccccc2F)c2cccnc12	-7	-10	9
O=C(c1ccc(F)cc1)N(CCCn1ccnc1)c1nc2c(F)cccc2s1	18	.	.
CCOC(=O)C(=NNc1ccc([N+](=O)[O-])cc1[N+](=O)[O-])C(=O)OCC	90*	.	.
CC(=O)Nc1ccc(S(=O)(=O)N2CCN(c3cnccn3)CC2)cc1	-16	.	.
CCCCN1C(=N)N([C@@H](CCC)CN2CCC[C@H]2CN2C(N)=NC[C@H]2CC(C)C)C[C@H]1Cc1ccccc1	7	6	-2
O=C(c1cccs1)N1CCc2ccc(NS(=O)(=O)CCOc3ccccc3)cc2C1	14	.	.
CCCS(=O)(=O)N1CCC[C@H](C(=O)NCc2ccco2)C1	-23	.	.
Cc1cc(-n2c(=O)c3sccc3n(Cc3c(C)noc3C)c2=O)ccc1F	7	.	.
CCCCc1ccc(-c2ccc(Br)cc2)nc1	-17	88*	18
CCCNC1=C(C)C(=O)C2=C(C1=O)C(COC(N)=O)[C@]1(OC)C3NC3CN21 (stereo partly drawn)	-13	97*	99*
Cc1noc(C)c1S(=O)(=O)NCCn1ccc(-c2cccs2)n1	-10	.	.
COc1ccc(Cl)cc1NC(=O)NCc1nc(C)cc(N2CCOCC2)n1	-17	.	.
FC(F)(F)Oc1ccc(NC(=S)Nc2ccc(OC(F)(F)F)cc2)cc1	-4	92*	99*
CCCOc1ccc(N)cc1N	52*	-6	4
C[C@](O)(CNC(=O)c1cccc(C#N)c1)c1cccs1	-3	.	.
SMILES	SSB-PriA inh	Sa ugtP lethal	Sa RN4220 lethal
COc1cccc(-c2cc(=O)n(CC(=O)Nc3cc(Cl)c(OC)cc3OC)c(C)n2)c1	-8	.	.
S=c1[nH]nc(-c2ccccn2)n1N=Cc1cccc2ccccc12	38	-2	6
O=C(Cc1ccccc1Cl)NC1CCN(Cc2noc(-c3ccccc3)n2)C1 (stereo not drawn)	-6	.	.
COc1ccc(N(C(=O)c2ccncc2)S(=O)(=O)c2ccccc2)cc1	-10	5	5
O=C(NC(NC(=S)Nc1ccc(Cl)cc1Cl)C(Cl)(Cl)Cl)c1cccc([N+](=O)[O-])c1 (stereo not drawn)	28	73	87*
CCCCOc1ccc(C(=O)NCc2nnc(SCc3cccc(C(F)(F)F)c3)n2-c2ccccc2)cc1	-6	.	.
COc1ccc(N2CCN(c3ncnc4scc(-c5ccccc5)c34)CC2)cc1	46*	3	1
Cc1ccc(SCCC(=O)Nc2ccc3sccc3c2)cc1	-14	.	.
NC(=O)c1ccsc1NC(=O)c1ccc([N+](=O)[O-])o1	-3	100*	100*
NNc1nc(Nc2ccccc2)nc(Nc2ccccc2)n1	49*	-22	10
CCOC(=O)c1cc2c(c(CSc3nc4ccccc4c(=O)n3CCN3CCOCC3)c1)OCOC2	-1	.	.
O=C(Nc1ccccc1)c1nnsc1S(=O)c1ccc(Cl)cc1 (stereo not drawn)	-23	101*	100*
O=S(=O)(NCCCN1CCOCC1)c1cccc2cnccc12	3	.	.
CC(=O)c1ccc(NC(=O)CN2C(=O)COc3ccccc32)cc1	56*	.	.
O=C(O)CCc1ccc(O)c2ncccc12	114*	.	.
O=C(O)c1c[nH]c(=O)c2ncccc12	-10	.	.
CCOc1ccc(NC(=S)NC23CC4CC(CC(C4)C2)C3)cc1	-12	.	.
Cc1cccc(-n2ncc(C(N)=O)c2N)c1	2	.	.
COc1ccc(C(=O)CC(=O)C(=O)Nc2ccc(C)c(Cl)c2)cc1	-4	97*	78
CN(C)S(=O)(=O)c1cccc(NC(=S)NN=Cc2cc(Br)ccc2O)c1	47*	0	-4
O=S(=O)(Nc1ccc(Nc2ccc(-n3cccn3)nn2)cc1)c1cccc(Br)c1	28	.	.
CO[C@@]12[C@H](COC(N)=O)C3=C(C(=O)C(C)=C(N)C3=O)N1C[C@@H]1N[C@@H]12	-5	.	.
Cc1cc(O)c2ncccc2c1	15	.	.
COc1cccc2cc(C(=O)N3CC(n4ccnn4)C3)oc12	-8	.	.
Oc1ccccc1-[n+]1c(-c2ccccc2)cc(-c2ccccc2)cc1-c1ccccc1	18	.	.
SMILES	SSB-PriA inh	Sa ugtP lethal	Sa RN4220 lethal
CCc1ccc(N(C)S(=O)(=O)c2ccsc2C(=O)Nc2ccc(Oc3ccccc3)cc2)cc1	-5	.	.
CCOc1cccc2sc(N(CCCn3ccnc3)C(=O)c3ccc(Cl)s3)nc12	50*	.	.
CN(C)c1ccc(-c2c(-c3ccc4c(c3)OCO4)noc2-c2ccsc2)cn1	6	22	-6
Fc1ccc(C=NN2CCCCC2)c(F)c1	43*	7	5
CC(=O)NC(C)c1cc(Cl)c2cccnc2c1O (stereo not drawn)	52	27	9
O=C(NCc1cccs1)c1ccc(N2CCC(Cc3ccccc3)CC2)nn1	-17	.	.
Cc1nc2ccc(NC(=O)c3cccc(NS(=O)(=O)c4ccc(F)cc4)c3)cc2s1	3	.	.
O=C(Nc1nc(-c2cccs2)cs1)C1CCCCN1S(=O)(=O)c1cccs1 (stereo not drawn)	5	.	.
O=C(Nc1nnc(Cc2cccs2)o1)c1ccc(S(=O)(=O)N2CCOCC2)cc1	79*	.	.
Cc1nnsc1C(=O)OC1CN(c2nc3ccccc3s2)C1	-12	.	.
COc1cc2nc(SCc3cc(=O)n4c(C)cccc4n3)n3nc(CCn4nc(C)cc4C)nc3c2cc1OC	-10	.	.
O=[N+]([O-])c1ccc(C2CCCCC2=NOCc2ccc(F)cc2)c([N+](=O)[O-])c1 (stereo not drawn)	45*	-17	3
O=C(NN=Cc1ccco1)c1cnccn1	10	7	1
COc1cccc(-n2c(SCC(=O)c3ccc(Cl)cc3)nnc2-c2c[nH]c3ccccc23)c1	-10	.	.
COC(=O)C(O)(c1ccc(NC(=S)NC(=O)c2ccccc2)cc1)C(F)(F)F (stereo not drawn)	-1	89*	-1
O=C(CSc1ccc(F)cc1)NCCn1nc(-c2cccs2)cc1C1CC1	-28	.	.
CCC(CC)C(=O)Nc1ccc2c(c1)N(C(=O)c1ccco1)CC2	-11	.	.
O=C(CNCc1ccccn1)N1CCc2ccccc2C1	78*	-8	-5
c1ccc(-c2nnc(-c3ccccn3)nn2)nc1	68*	0	3
